Assay outcomes deposited in PubChem BioAssay by National Center for Advancing Translational Sciences (NCATS).
This is one part of a sample in which hits are shown more often than they occur.
CHX counter – affects cycloheximide protein synthesis inhibition readout, counter-screen | AID 2314 | cell reporter, cycloheximide protein synthesis inhibition counterscreen | 300,000 compounds, 12% hits | max response, %; in the data active = max response mostly above about 13%, no sharp cut-off; inactive = mostly below about 14%; note: read at 38.3 µM for the half of the compounds with a filed dose; 0% is about no effect
Shiga inhibitor – Shiga toxin inhibition. AID 2315. Vero cells, Shiga toxin protein synthesis inhibition reporter. inhibition, % at 38.7 µM. 290,000 compounds, 9.2% hits; in the data active = inhibition mostly above about 28%, no sharp cut-off; inactive = mostly below about 43%; note: 0% is about no effect
LmPK inh – blocks Leishmania mexicana pyruvate kinase activity; Q27686; purified LmPK, Kinase-Glo ATP luminescence, 1 h; Potency, µM (series often up to 57.5 µM), without a hit: top-dose activity change, negative = inhibition, actives largely listed as inhibitors; AID 1721; 290,000 compounds, 0.37% hits; note: potency is the fitted concentration of half-maximal effect; % is set by controls: 0 for no effect and ±100 for the full control effect
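0.1 nM LmPK, 0.5 mM PEP, 0.1 mM ADP; 50 mM imidazole pH 7.2, 7 mM MgCl2, 50 mM KCl; 1 h RT. Kinase-Glo luminescence readout, normalized to no-enzyme (full inhibition) and uninhibited wells.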
TbPYK inhibitor – blocks Trypanosoma brucei pyruvate kinase. Q57TT1. TbPYK enzyme, Kinase-Glo Plus ATP luminescence, 45 min. Potency, µM (highest dose often 76.8 µM), without a hit: at the top dose activity, negative = inhibition, hits mostly inhibitors. 410,000 compounds, 0.12% hits; note: potency is the fitted concentration of half-maximal effect; % is set by controls: 0 for no effect and ±100 for the full control effect; nearly all actives have a fitted effect of over 50% in size
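Glycolytic pyruvate kinase of T. brucei was incubated with substrate, test compound and 130 uM ADP for 45 minutes at room temperature. Luminescent Kinase-Glo Plus signal was measured after 10 minutes.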
Sm TGR inh – S. mansoni TGR enzyme inhibition; purified TGR, DTNB reduction, TNB absorbance 405 nm; Potency, µM (series often up to 114 µM), for inactives: at the top dose activity change, negative = inhibition, usual class: inhibitors; 360,000 compounds, 3% hits; note: potency is the fitted concentration of half-maximal effect; % is set by controls: 0 for no effect and ±100 for the full control effect; nearly all actives have a fitted effect of over 60% in size
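Kinetic colorimetric format: TGR-catalysed, NADPH-driven DTNB reduction monitored via TNB absorbance. Enzyme dispensed at 20 nM; compound exposure 15 min at room temperature before reaction start.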
FBPA Giardia inh – blocks Giardia fructose-bisphosphate aldolase activity | Potency, µM (titrated, usually from 59.6 µM), for inactives: at the highest dose activity, negative = inhibition, actives largely listed as inhibitors | 290,000 compounds, 0.71% hits | AID 2451 | A8B2U2 | purified Giardia FBPA; note: potency is the fitted concentration of half-maximal effect; % is set by controls: 0 for no effect and ±100 for the full control effect; nearly all actives have a fitted effect of over 55% in size
Target sequence (A8B2U2 whole entry, looked up): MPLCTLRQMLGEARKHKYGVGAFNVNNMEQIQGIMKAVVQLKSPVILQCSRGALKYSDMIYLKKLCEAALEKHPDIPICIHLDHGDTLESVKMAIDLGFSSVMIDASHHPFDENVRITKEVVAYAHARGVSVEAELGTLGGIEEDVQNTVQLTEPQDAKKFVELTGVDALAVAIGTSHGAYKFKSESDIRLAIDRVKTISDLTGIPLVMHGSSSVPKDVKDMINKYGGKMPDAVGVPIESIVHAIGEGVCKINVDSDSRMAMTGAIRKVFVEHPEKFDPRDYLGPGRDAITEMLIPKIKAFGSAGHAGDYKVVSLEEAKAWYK
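Giardia FBPA (40 nM reagent) was preincubated 10 min at RT with compound (up to 57.5 uM final), then substrate plus GAPDH/TPI/NAD/arsenate coupling system with diaphorase/resazurin was added; resorufin fluorescence (525/598 nm) was read after 20 min.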
Starred values were filed as active, the others as inactive; u = inconclusive; x = not tested or not shown; + = active, no number; [ ] = remark or other dose. Unless noted, calls come from the whole dose curve; as a rule, active = well fitted curve in the direction sought with a large enough effect; inconclusive = small, poorly fitted or top-dose-only effect, or another doubt; inactive = no such curve, though single readings can be large; an effect the other way counts as inactive or inconclusive.

SMILES | CHX counter | Shiga inhibitor | LmPK inh | TbPYK inhibitor | Sm TGR inh | FBPA Giardia inh
Brc1ccccc1-c1nnc(COc2ncnc3c2cnn3-c2ccccc2)o1 | 7 | 9 | 5% | -3% | -5% | -1%
Cc1[nH]n(-c2ccccc2)c(=O)c1/C=N/NC(=O)c1ccc(O)cc1O | 29* | 68* | -9% | -2% | 50% | -24%
Cc1ccc(-c2csc(N/N=C/c3ccco3)n2)cc1 | 35* | 73* | 3% | -14% | -29% | -14%
O=C(NN=C1CCCCCC1)NC1CCCCC1 | 30* | 51* | 0% | -4% | u | -1%
CC(=O)Nc1ccc(-c2csc(Nc3ccc(Cl)cn3)n2)cc1 | 38* | 23 | -4% | 4% | -3% | -4%
COc1ccc([C@H]2CC(=O)C=C(c3c(OC)cccc3OC)C2)cc1 | x | x | x | -2% | 1% | x
O=C(Nc1ccc(Cl)cc1)c1ccc(-n2cccn2)c([N+](=O)[O-])c1 | 24* | 30 | -3% | 1% | 0% | -12%
Cc1nc2sc(C(N)=O)c(N)c2c(-c2ccc(Br)cc2)c1C(=O)Nc1ccc(Cl)cc1 | x | x | x | 2% | 1% | x
Cc1nc2ccccn2c1C(=O)N/N=C/c1ccc2c(c1)OCO2 | 59* | 88* | -6% | -3% | 0% | -4%
O=C1C2C3C=CC(C3=C3CCCCC3)C2C(=O)N1Cc1ccccc1 (stereo not drawn) | -1 | -6 | 1% | 4% | 18µM* | 9%
COc1cccc(C(=O)Nc2ccc(C)cc2)c1 | 30* | 88* | u | 4% | -13% | -18%
Cc1ccccc1-n1c(C)cc(/C=C2/C(=O)NC(=O)N(Cc3ccco3)C2=O)c1C | 9 | -3 | 4% | -4% | -21% | -3%
O=c1c(N2CCN(c3cccc(Cl)c3)CC2)csc2ccc(Cl)cc12 | x | x | x | 3% | 1% | x
O=C(NCc1cccs1)c1csc2ccccc12 | 25* | 33 | 3% | 5% | -2% | -1%
COc1ccccc1OCc1ccc(C(=O)N(C)C)o1 | 25* | 51 | -6% | 4% | -3% | 1%
O=C1c2cccc3c(N4CCCCC4)ccc(c23)C(=O)N1c1cccc(O)c1 | 61* | 90* | 0% | 2% | x | 4%
COc1ccc(C(CC(=O)c2ccc(C)cc2)Nc2ccc([N+](=O)[O-])cc2)cc1 (stereo not drawn) | 28* | 19 | -1% | 2% | -1% | -7%
Cn1ccnc1SCC(=O)c1ccc2ccccc2c1 | 39* | 88* | -3% | -12% | -1% | -8%
COC(=O)c1nc(NC(=O)c2cc(OC)c(OC)c(OC)c2)n[nH]1 | 13 | -10 | -5% | 9% | 32µM* | x
CCN1/C(=C/C(=O)c2ccco2)Sc2ccccc21 | 24* | 65 | -2% | 3% | 20µM* | u
COCC(=O)Nc1nc2ccc(S(C)(=O)=O)cc2s1 | 40* | 108* | -7% | -1% | 0% | -4%
O=C(CSc1nc2cc(Cl)ccc2o1)N1CCOCC1 | 8 | 6 | -5% | -3% | -3% | -3%
COc1ccccc1CNc1ccnc(-c2ccc(N(C)C)cc2)n1 | x | x | x | x | x | -21%
COc1ccc(/C(N)=N/OC(=O)COc2ccccc2Cl)cc1 | 46* | 26* | -3% | -12% | -1% | 4%
CCCCNC(=O)C1CCN(Cc2ccc(OCc3ccccc3)c(OC)c2)CC1 | 42* | 44* | -8% | 7% | -1% | -21%
SMILES | CHX counter | Shiga inhibitor | LmPK inh | TbPYK inhibitor | Sm TGR inh | FBPA Giardia inh
COc1ccc2nc(-c3ccccc3)cc(OC)c2c1 | 58* | 65* | 7% | 11% | 8% | -3%
O=C(c1cc(COc2ccc(F)cc2F)on1)N1C[C@H]2CC[C@H]1C2 | 52* | 101* | -9% | 3% | -22% | x
Cc1cc2ccccc2n1CCNC(=O)C1CCCCC1 | 1 | 9 | -2% | 5% | 5% | -4%
O=S(=O)(O)O | x | x | x | 3% | x | x
N=C(N)c1ccc(N2CCN(C3CCN(CC(=O)O)CC3)CC2)cc1 | x | x | x | x | x | -15%
CCOC(=O)c1cnc2c(-c3ccc(Cl)cc3)cnn2c1C | 14* | 32 | -3% | -4% | 0%[57.1 µM] | 3%
CNC(=S)NNC(=O)c1cccs1 | -2 | 22 | 0% | -12% | 13% | -15%
CCn1c(SCC(=O)NNC(=O)c2ccccc2)nnc1-c1ccco1 | -1 | -7 | -2% | -7% | -3% | 0%
NCCCCCCC(O)(P(=O)(O)O)P(=O)(O)O | -5 | 10 | x | x | x | 2%
CC(C)(C)OC(=O)N1CCCN(C(=O)Nc2ccccc2)CC1 | -2 | 9 | -2% | 3% | -9% | -4%
COc1ccc(C)cc1NC(c1nnc(-c2ccccc2)o1)c1ccc(F)cc1Cl (stereo not drawn) | x | x | x | 4% | 0% | x
O=C(c1ccc2c(c1)N(Cc1cccc(Cl)c1)C(=O)c1ccccc1S2(=O)=O)N1CCC(Cc2ccccc2)CC1 | x | x | x | 2% | 3% | x
COc1cc(/C=C/C(=O)c2cccc([N+](=O)[O-])c2)cc(OC)c1OC | -3 | -18 | -2% | 2% | -29% | 6%
COC(=O)c1ccc(C(=O)NC(=S)Nc2nc3c(s2)CCCC3)cc1 | 20* | 63 | -1% | -8% | -1% | u
Oc1c(C(c2ccc(Cl)cc2)N2CCC3(CC2)OCCO3)sc2nc(-c3ccco3)nn12 (stereo not drawn) | x | x | x | 0% | 4% | x
CCC(C)C(N)C(=O)O (stereo not drawn) | x | x | x | -9% | x | x
CCCN1CCC(NC(=O)CCc2nnc(Cc3cc(OC)ccc3OC)o2)CC1 | -2 | -5 | 3% | -5% | 1% | 16%
CCCCCCCCCCCCCC[C@@H](O)[C@@H](O)[C@H](CO)NC(C)=O | -2 | -6 | x | x | x | 1%
O=C(c1ccc(Cl)cc1)c1ccc(CN2C(=O)c3ccccc3C2=O)o1 | -1 | -13 | 1% | -3% | -33% | 3%
O=C(CSc1nc2ccccc2o1)Nc1ccc(N2CCOCC2)cc1 | 47* | 62* | 3% | -1% | -6% | 0%
Cc1ccc(C(=O)NC(C)C2CC3CCC2C3)c(C)c1 (stereo not drawn) | 13 | 90* | 1% | -1% | -3% | -9%
CCO[C@H]1OC(C(N)=O)=C[C@@H](C2CC2)[C@@H]1CCCO | x | x | x | 4% | x | x
Cc1c(NC(=O)c2cccs2)c(=O)n(-c2ccccc2)n1C | 3 | -1 | 2% | 0% | 0% | 0%
C=C(C)CNC(=S)Nc1nc2c(cc1C(=O)OCC)CCCC2 | 13 | + | -14% | -7% | 9% | 9%
CN(C)C(=O)c1ccc(COc2ccccc2Br)o1 | 43* | 86* | -5% | -2% | u | 1%
CCc1nc(SCc2ccc(Br)cc2)n[nH]1 | 26* | 116* | -2% | 4% | -3% | -1%
CCOc1ccccc1NC(=O)N1CCc2c(sc3c2CCCC3)C1c1ccccc1 (stereo not drawn) | x | x | x | -3% | 1% | x
COC(=O)c1c(-c2ccncc2)csc1NC(=O)c1ccoc1C | 21* | 66* | 3% | -3% | -10% | 1%
CCOC(=O)c1nnc(-c2ccccc2)o1 | -3 | -4 | -13% | -3% | -6% | 2%
